# Experimental data: PubChem BioAssay (NCATS)
# Results filed as inconclusive are left out. Entries that show only a call come without a potency. Activity calls are given as the source filed them. Calls follow the shape of the dose curve; as a rule, active = well fitted inhibition curve with a large enough effect; inconclusive = small, poorly fitted or top-dose-only effect; inactive = flat fitted curve, though single readings scatter. Bridge positions count the residues as written; N and C are the ends. Square brackets hold non-standard residues; d marks the D form. Peptide text beside a SMILES is read from it. * marks the point of attachment. Ileψ(thiazoline)Cys = CC[C@H](C)[C@H](N)C1=N[C@H](C(=O)*)CS1; d(aIle) = CC[C@H](C)[C@@H](N)C(=O)O; dOrn = NCCC[C@@H](N)C(=O)O
# System: DIV17
# Assay: qHTS profiling for inhibitors of Plasmodium falciparum proliferation (AID 504749); also: nearly all actives have a fitted effect of over 60% in size
# Conditions: P. falciparum in erythrocytes, SYBR Green DNA, 72 h; series mostly up to 12.8 µM
# Summary of the method: (§1)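 Each compound contacts P. falciparum-infected red blood cells for 72 h at 37 C; lysis buffer (Tris, EDTA, saponin, Triton X, SYBR Green I) is added and fluorescence measured next morning; values normalized to controls.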
# Potency is read from the fitted curve at half-maximal effect.
row,Compound,Potency
1,C[C@@H]1C[C@H]2[C@@H]3C[C@H](F)C4=CC(=O)C=C[C@@]4(C)[C@]3(F)[C@H](O)C[C@]2(C)[C@@]1(O)C(=O)CO,inactive
2,C[C@H](O)Cn1cnc2c1c(=O)n(C)c(=O)n2C,inactive
3,CC(=C(CCOP(=O)(O)O)SC(=O)c1ccccc1)N(C=O)Cc1cnc(C)nc1N,inactive
4,NC[C@@H]1O[C@@H](O[C@H]2[C@H](O)[C@H](O[C@@H]3O[C@H](CO)[C@@H](O)[C@H](N)[C@@H]3O)[C@@H](N)C[C@H]2N)[C@H](N)C[C@@H]1O,inactive
5,CCc1c(C)[nH]c2c1C(=O)[C@H](CN1CCOCC1)CC2,inactive
6,C=C1c2c(Cl)ccc(O)c2C(O)=C2C(=O)[C@@]3(O)C(O)=C(C(N)=O)C(=O)[C@@H](N(C)C)[C@@H]3[C@@H](O)[C@H]12,inactive
7,CC[C@H](C)[C@H](N)C1=N[C@H](C(=O)N[C@@H](CC(C)C)C(=O)N[C@@H](CCC(=O)O)C(=O)N[C@@H](C(=O)N[C@H]2CCCCNC(=O)[C@@H](CC(N)=O)NC(=O)[C@@H](CC(=O)O)NC(=O)[C@@H](Cc3cnc[nH]3)NC(=O)[C@@H](Cc3ccccc3)NC(=O)[C@@H]([C@@H](C)CC)NC(=O)[C@@H](CCCN)NC2=O)[C@@H](C)CC)CS1 ({Ileψ(thiazoline)Cys}-LE[d(aIle)]K[dOrn][d(aIle)][dF][dH][dD][dN]; lactam 4-C),inactive
8,O=C(N/N=C\c1ccc([N+](=O)[O-])o1)c1ccc(O)cc1,2.28 µM (active)
9,C[C@@H](CNC1CCCCC1)OC(=O)c1ccccc1,4.55 µM (active)
10,CCOC(=O)O[C@@H](C)OC(=O)[C@@H]1N2C(=O)[C@@H](NC(=O)[C@@H](N)c3ccccc3)[C@H]2SC1(C)C,inactive
11,Cc1ccsc1/C=C\C1=NCCCN1C,inactive
12,C#C[C@]1(O)CC[C@@H]2[C@H]3CCC4=CCCC[C@@H]4[C@@H]3CC[C@@]21C,inactive
13,CC1(C)[C@@H](OC(=O)CCC(=O)O)CC[C@@]2(C)[C@H]1CC[C@@]1(C)[C@H]2C(=O)C=C2[C@H]3C[C@](C)(C(=O)O)CC[C@]3(C)CC[C@@]21C,inactive
14,C[C@H](CCC(=O)O)[C@H]1CC[C@@H]2[C@@H]3[C@@H](O)C[C@H]4C[C@@H](O)CC[C@@]4(C)[C@H]3CC[C@@]21C,inactive

# System: DIV30
# Assay: as above
# Conditions: P. falciparum in erythrocytes, SYBR Green DNA, 72 h; series mostly up to 12.8 µM
# Summary of the method: as §1
row,Compound,Potency
1,C[C@@H]1C[C@H]2[C@@H]3C[C@H](F)C4=CC(=O)C=C[C@@]4(C)[C@]3(F)[C@H](O)C[C@]2(C)[C@@]1(O)C(=O)CO,inactive
2,C[C@H](O)Cn1cnc2c1c(=O)n(C)c(=O)n2C,inactive
3,CCCCC[C@H](O)/C=C\[C@@H]1[C@H](O)CC(=O)[C@@H]1CCCCCCC(=O)O,inactive
4,CC(=C(CCOP(=O)(O)O)SC(=O)c1ccccc1)N(C=O)Cc1cnc(C)nc1N,inactive
5,NC[C@@H]1O[C@@H](O[C@H]2[C@H](O)[C@H](O[C@@H]3O[C@H](CO)[C@@H](O)[C@H](N)[C@@H]3O)[C@@H](N)C[C@H]2N)[C@H](N)C[C@@H]1O,inactive
6,CCc1c(C)[nH]c2c1C(=O)[C@H](CN1CCOCC1)CC2,inactive
7,C=C1c2c(Cl)ccc(O)c2C(O)=C2C(=O)[C@@]3(O)C(O)=C(C(N)=O)C(=O)[C@@H](N(C)C)[C@@H]3[C@@H](O)[C@H]12,inactive
8,CC[C@H](C)[C@H](N)C1=N[C@H](C(=O)N[C@@H](CC(C)C)C(=O)N[C@@H](CCC(=O)O)C(=O)N[C@@H](C(=O)N[C@H]2CCCCNC(=O)[C@@H](CC(N)=O)NC(=O)[C@@H](CC(=O)O)NC(=O)[C@@H](Cc3cnc[nH]3)NC(=O)[C@@H](Cc3ccccc3)NC(=O)[C@@H]([C@@H](C)CC)NC(=O)[C@@H](CCCN)NC2=O)[C@@H](C)CC)CS1 ({Ileψ(thiazoline)Cys}-LE[d(aIle)]K[dOrn][d(aIle)][dF][dH][dD][dN]; lactam 4-C),inactive
9,O=C(N/N=C\c1ccc([N+](=O)[O-])o1)c1ccc(O)cc1,5.1 µM (active)
10,CCOC(=O)O[C@@H](C)OC(=O)[C@@H]1N2C(=O)[C@@H](NC(=O)[C@@H](N)c3ccccc3)[C@H]2SC1(C)C,inactive
11,Cc1ccsc1/C=C\C1=NCCCN1C,inactive
12,O=C(O)COCCN1CCN([C@@H](c2ccccc2)c2ccc(Cl)cc2)CC1,inactive
13,C#C[C@]1(O)CC[C@@H]2[C@H]3CCC4=CCCC[C@@H]4[C@@H]3CC[C@@]21C,inactive
14,CC1(C)[C@@H](OC(=O)CCC(=O)O)CC[C@@]2(C)[C@H]1CC[C@@]1(C)[C@H]2C(=O)C=C2[C@H]3C[C@](C)(C(=O)O)CC[C@]3(C)CC[C@@]21C,inactive
15,C[C@H](CCC(=O)O)[C@H]1CC[C@@H]2[C@@H]3[C@@H](O)C[C@H]4C[C@@H](O)CC[C@@]4(C)[C@H]3CC[C@@]21C,inactive

# System: Dd2
# Assay: as above
# Conditions: P. falciparum in erythrocytes, SYBR Green DNA, 72 h; series mostly up to 12.8 µM
# Summary of the method: as §1
row,Compound,Potency
1,C[C@@H]1C[C@H]2[C@@H]3C[C@H](F)C4=CC(=O)C=C[C@@]4(C)[C@]3(F)[C@H](O)C[C@]2(C)[C@@]1(O)C(=O)CO,inactive
2,C[C@H](O)Cn1cnc2c1c(=O)n(C)c(=O)n2C,inactive
3,CCCCC[C@H](O)/C=C\[C@@H]1[C@H](O)CC(=O)[C@@H]1CCCCCCC(=O)O,inactive
4,CC(=C(CCOP(=O)(O)O)SC(=O)c1ccccc1)N(C=O)Cc1cnc(C)nc1N,inactive
5,NC[C@@H]1O[C@@H](O[C@H]2[C@H](O)[C@H](O[C@@H]3O[C@H](CO)[C@@H](O)[C@H](N)[C@@H]3O)[C@@H](N)C[C@H]2N)[C@H](N)C[C@@H]1O,inactive
6,CCc1c(C)[nH]c2c1C(=O)[C@H](CN1CCOCC1)CC2,inactive
7,C=C1c2c(Cl)ccc(O)c2C(O)=C2C(=O)[C@@]3(O)C(O)=C(C(N)=O)C(=O)[C@@H](N(C)C)[C@@H]3[C@@H](O)[C@H]12,2.24 µM (active)
8,CC[C@H](C)[C@H](N)C1=N[C@H](C(=O)N[C@@H](CC(C)C)C(=O)N[C@@H](CCC(=O)O)C(=O)N[C@@H](C(=O)N[C@H]2CCCCNC(=O)[C@@H](CC(N)=O)NC(=O)[C@@H](CC(=O)O)NC(=O)[C@@H](Cc3cnc[nH]3)NC(=O)[C@@H](Cc3ccccc3)NC(=O)[C@@H]([C@@H](C)CC)NC(=O)[C@@H](CCCN)NC2=O)[C@@H](C)CC)CS1 ({Ileψ(thiazoline)Cys}-LE[d(aIle)]K[dOrn][d(aIle)][dF][dH][dD][dN]; lactam 4-C),inactive
9,O=C(N/N=C\c1ccc([N+](=O)[O-])o1)c1ccc(O)cc1,3.55 µM (active)
10,C[C@@H](CNC1CCCCC1)OC(=O)c1ccccc1,4.47 µM (active)
11,CCOC(=O)O[C@@H](C)OC(=O)[C@@H]1N2C(=O)[C@@H](NC(=O)[C@@H](N)c3ccccc3)[C@H]2SC1(C)C,inactive
12,Cc1ccsc1/C=C\C1=NCCCN1C,inactive
13,O=C(O)COCCN1CCN([C@@H](c2ccccc2)c2ccc(Cl)cc2)CC1,inactive
14,C#C[C@]1(O)CC[C@@H]2[C@H]3CCC4=CCCC[C@@H]4[C@@H]3CC[C@@]21C,inactive
15,CC1(C)[C@@H](OC(=O)CCC(=O)O)CC[C@@]2(C)[C@H]1CC[C@@]1(C)[C@H]2C(=O)C=C2[C@H]3C[C@](C)(C(=O)O)CC[C@]3(C)CC[C@@]21C,inactive
16,C[C@H](CCC(=O)O)[C@H]1CC[C@@H]2[C@@H]3[C@@H](O)C[C@H]4C[C@@H](O)CC[C@@]4(C)[C@H]3CC[C@@]21C,inactive
